# This is a sample that favours compounds with a hit; in the whole collection about 9.6% have one here.
# HCT116 bCat-KO: beta-catenin-lacking colon tumor cell growth suppression. HCT116 beta-catenin knockout viability, CellTiter-Glo, 60 h; stronger effect = lower value. AID 818. viability, % at 10 µM. actives 1.5% (n = 140,000);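 active = viability at or under a set limit, the compound median less 4 SD, cut at about 6% in these data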
# Lmaj promast: inhibitors of Leishmania major promastigote growth. Leishmania major promastigotes, resazurin fluorescence viability. actives 9% (n = 200,000). inhibition, % at 10 µM. AID 1063; in the data active = inhibition above about 50%;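 also: promastigotes grown with compound for 44 hours at 28 °C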
# PTEN del growth: PTEN-deleted cell growth suppression; HCT116 PTEN-null viability, CellTiter-Glo, 60 h; stronger effect = lower value; viability, % at 10 µM; actives 1.2% (n = 140,000);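 active = viability at or below a set limit, 4 SD under the median of all tested compounds, cut at about 3.7% in these data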;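 also: PTEN knockout HCT116 line with beta catenin targeted HCT116 as companion control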
# Autophagy HCS: modulators of autophagy. actives 0.98% (n = 190,000). MEF GFP-LC3 puncta imaging; test concentration mostly 10 µM. calls only at 10 µM (by protocol);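 active = percentage of spot-positive cells more than 3 SD above its plate mean, without a fluorescence outlier flag or 80% toxicity; inconclusive = no clear call, values can overlap the other calls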
# Insulin prom inh: TRM-6 insulin promoter activity inhibition; TRM-6 cells (human fetal islet line), insulin promoter-eGFP reporter, imaging; reporter expression induced with tamoxifen; inhibition, % at 2 µM; actives 0.9% (n = 130,000); AID 1273;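 active = inhibition above the mean plus 3 SD, with well images judged a real hit on visual review, cut at about 60% in these data, passing the limit was not always enough; inconclusive = inhibition over the cutoff but images rejected on review; inactive = inhibition not above the cutoff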
# Ins promoter up: MIN6 insulin promoter up-regulation; MIN6 insulin promoter-GFP reporter, high-content imaging; stronger effect = higher value; z-score at 5 µM; actives 0.3% (n = 190,000); AID 1625;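 active = z-score above 3 at 5 µM with at least 500 cells counted in the well; inconclusive = wells under 500 cells, flagged as cytotoxic or low count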
# Hits are given with their value; – = inactive; ? = inconclusive; · = no result given; + = active, no number.
SMILES,HCT116 bCat-KO,Lmaj promast,PTEN del growth,Autophagy HCS,Insulin prom inh,Ins promoter up
CC1CC(C)CN(CC(=O)N2CCOCC2)C1 (centres undefined),·,–,·,–,·,–
O=c1oc2ccccc2cc1-c1nc(-c2cccs2)cs1,–,–,–,–,·,·
COCCN1C(=O)/C(=C/c2ccc(Oc3ccc([N+](=O)[O-])cn3)c(OC)c2)SC1=Nc1ccccc1,–,100.3,–,–,–,–
CSc1nc(NCc2ccco2)c2ccccc2n1,–,70,–,–,–,–
Cc1ccc(C(=O)C(OC(=O)c2c(C)cc(=O)oc2C)c2ccccc2)cc1 (centres undefined),·,–,·,–,·,–
O=C(COC(=O)Cc1ccccc1[N+](=O)[O-])NC1CCCC1,·,–,·,+,·,–
O=C(C1=C[C@@H](c2ccccc2)C[C@@H](OCCCCO)O1)N1CCN(Cc2ccc3c(c2)OCO3)CC1,·,–,·,–,·,–
CCOc1cc(N2CCOCC2)c(OCC)cc1NC(=O)CCS(=O)(=O)c1ccc(Cl)cc1,–,–,–,–,·,–
COCCCNC(=O)CCCOc1ccccc1,–,–,–,–,·,–
CCN(CC)CCNCc1cc(Cl)ccc1OCc1ccccc1F,·,99,·,–,·,–
Cc1ccc(-n2c(SCC(=O)NC3CCS(=O)(=O)C3)nc3ccccc3c2=O)cc1 (centres undefined),·,–,·,–,·,–
COC(=O)c1ccc(C(=O)NC(=S)Nc2ccc3nc(SC)sc3c2)cc1,0.9,–,1.5,–,·,·
CC1CCCC2(C1)NC(=S)N(c1ccccc1)N2 (centres undefined),–,84,–,–,–,–
O=C(c1ccco1)N1CCN(CCOCCOc2cccc3ccccc23)CC1,–,89.8,–,–,–,–
CCOC(=O)C1=C(C)N(C)C(=O)NC1c1c(C)nn(-c2ccc(C)cc2)c1Cl (centres undefined),–,–,·,–,–,–
CN(C)S(=O)(=O)c1cccc(NC(=S)N/N=C/C2CC=CCC2)c1 (centres undefined),·,–,·,–,·,–
Cc1ccccc1OCc1n[nH]c(=S)n1Cc1ccccc1,–,–,–,+,–,–
CC1(C)Cc2c(c(N3CCOCC3)nc3sc4c(=O)[nH]cnc4c23)CS1,–,–,–,–,–,–
CN(C)C(=O)CSc1nnc(-c2ccc(F)cc2)c2ccccc12,·,·,·,·,·,–
C/C=C(\C)c1nnc(NC(=O)C(C)C)s1,–,–,–,–,–,–
Cc1ccc(C)n1-c1ccccc1N,–,–,–,–,–,·
O=C(N/N=C/c1ccccn1)c1cccc([N+](=O)[O-])c1,·,77.3,·,–,·,–
COc1ccc(NC(C#N)c2ccc(OC)cc2)cc1 (centres undefined),–,91.2,–,–,–,–
CCOC(=O)C1CC(=O)c2cc(OC)c(OC)cc2C1 (centres undefined),·,·,·,·,·,–
O=C(CN1CCOc2ccccc21)NCc1ccc(Cl)cc1,–,–,–,–,–,–
SMILES,HCT116 bCat-KO,Lmaj promast,PTEN del growth,Autophagy HCS,Insulin prom inh,Ins promoter up
Cc1cc(C)cc(N(CCC(=O)Nc2nnc(C)s2)S(=O)(=O)c2ccc(Cl)cc2)c1,–,93,–,–,–,–
c1ccc(CN2CCN(c3nc(-c4ccccc4)nc4ccccc34)CC2)cc1,–,68.4,–,–,–,–
O=C(C/C(=N/O)c1ccccc1O)C(F)F,–,–,–,–,·,–
CCOc1ncccc1C(=O)OCC(=O)Nc1ccc(C(C)C)cc1,·,–,·,–,–,–
COC(=O)N/N=C/c1ccc(-c2cc(Cl)cc(Cl)c2)o1,–,–,–,–,–,–
CCC(c1nnnn1CCc1ccccc1)N(Cc1ccco1)Cc1cc2c(C)ccc(C)c2[nH]c1=O (centres undefined),–,87.0,–,–,–,–
CCCOC(=O)c1cc(-c2ccc(C=O)o2)ccc1Cl,–,64,–,–,·,·
Cc1ccc(/C=C/C(=O)NC(=S)Nc2ccccc2C(=O)NC2CCCCC2)cc1,–,83.2,–,–,–,·
CCN1CC=C2C(C1)C(c1ccc(Cl)s1)C(C#N)=C(N)C2(C#N)C#N (centres undefined),–,–,–,+,–,·
O=C(NNC(=O)C1COc2ccccc2O1)c1cccc([N+](=O)[O-])c1 (centres undefined),·,–,·,–,–,–
O=C(CSc1nc2cc(Cl)ccc2s1)NC1CCCc2ccccc21 (centres undefined),–,–,–,–,–,–
N#C/C(=N\Nc1ccc(Cl)cc1)C(=N)N1CCCCC1,–,73,–,–,–,–
Fc1ccccc1COc1ccc(Br)cc1CNCC1CCCO1 (centres undefined),·,–,·,–,·,–
CC(C)(C)C(=O)Nc1cccc(-c2nc3ccccc3c(=O)o2)c1,–,–,–,–,–,–
Cc1nc(N)sc1N=Nc1ccc(F)cc1,–,–,–,–,–,–
COc1ccc(OC)c(-c2nc(CN3CCCCC3c3cccnc3)c(C)o2)c1 (centres undefined),·,–,·,–,–,·
CCOc1ccccc1-n1c(CN2CCN(C(=O)c3ccco3)CC2)nc2ccccc2c1=O,3.6,–,2.5,–,–,–
COCCNC(=S)N(CCc1c(C)[nH]c2ccc(Cl)cc12)Cc1cccs1,·,53,·,–,–,–
Cc1ccc(-c2cn3cccc(C)c3n2)cc1,·,–,·,–,73,–
COc1cc(-c2n[nH]c(=S)n2-c2cc(C(F)(F)F)ccc2Cl)cc(OC)c1OC,–,–,–,–,–,–
Cc1cccc(Nc2nc(NCc3ccco3)c3ccccc3n2)c1,1.8,100,1.8,–,–,–
O=C(CCC1CCCN(Cc2ccc3c(c2)CCO3)C1)NCc1ccc(F)c(F)c1 (centres undefined),·,98.7,·,–,–,·
O=C(N/N=C/c1ccco1)c1cc(-c2cccc(Br)c2)nc2ccccc12,–,–,–,–,–,–
Cc1ccc2nc(C)cc(Cl)c2c1,·,–,·,–,–,–
Cc1cc2oc(C(=O)N(Cc3ccccc3)C3CCS(=O)(=O)C3)cc(=O)c2cc1Cl (centres undefined),–,50,–,–,–,–
SMILES,HCT116 bCat-KO,Lmaj promast,PTEN del growth,Autophagy HCS,Insulin prom inh,Ins promoter up
O=C(NNc1nc(-c2ccc(Cl)cc2)cs1)c1ccco1,–,58.0,–,–,–,–
CCc1ccc(NC(=O)c2cc(C(C)C)on2)cc1,–,–,–,–,–,3.36
COc1ccc(-c2c(C)nn(Cc3ccccc3)c2N)cc1,–,–,–,–,–,–
CCCCCCCCOC(=O)/C=C/c1c(C)[nH]c(=O)[nH]c1=O,–,93,–,–,–,–
COC(CN(C(=O)CCl)C(C(=O)NC1CCCCC1)c1ccc(C)cc1)OC (centres undefined),–,72,–,–,–,–
Clc1ccc(-c2cc3ccccc3nc2N2CCOCC2)cc1,·,–,·,–,–,–
O=[N+]([O-])c1cc(S(=O)(=O)C(F)(F)F)ccc1Sc1nc2ccccc2[nH]1,1.5,100.5,1.3,–,–,·

# From PubChem BioAssay
